# Experimental data reported in PubChem BioAssay (Tox21).
# Unmarked numbers belong to inactive results. Records with an inconclusive call do not appear. Entries that show only a call come without a potency. The source made the active and inactive calls. Unless noted, calls follow the shape of the dose curve; as a rule, active = well fitted curve in the direction sought with a large enough effect in the repeat runs; inconclusive = weak or mixed curves; inactive = no such curve, though single readings can be large; an effect the other way counts as inactive or inconclusive.
# Key:
# [1] = biological target: Luciferin 4-monooxygenase (Photinus pyralis) (UniProt P08659); assay: qHTS assay to identify small molecule inhibitors of firefly luciferase (AID 1224835); also: nearly all actives have a fitted effect of over 25% in size
# Outline: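 Quantitative HTS format; KM concentrations of both substrates. Purified P. pyralis FLuc activity quantified from luminescence images.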
# [2] = qHTS assay to identify small molecule agonists of the constitutive androstane receptor (CAR) signaling pathway - cell viability counter screen (AID 1224836); also: nearly all actives have a fitted effect of over 45% in size
# Outline: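 Counter screen multiplexed with the CAR reporter readout: HepG2 cells co-transfected with hCAR and the CYP2B6-2.2kb construct receive a 15-concentration compound series and 0.75 uM PK11195 (final), then CellTiter-Fluor fluorescence is read after 23 h.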
# [3] = qHTS assay to identify small molecule antagonists of the estrogen related receptor signaling pathway with the pleiotropic PPARgamma coactivator (PGC) from Tox21 10K library - cell viability counter screen (AID 1224840; active = well fitted cell-killing curve with a large enough effect in the repeat runs, not every such curve was filed as active; also: nearly all actives have a fitted effect of over 40% in size)
# Outline: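 PGC/ERR cells were seeded at 2,000 cells/well and left 6 hours at 37 C/5% CO2 before pin-tool addition of compounds in DMSO. After 17.5 hours at 37 C, CellTiter-Fluor was added and fluorescence read 30 minutes later.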
# [4] = qHTS assay to identify small molecule antagonists of the estrogen related receptor signaling pathway with the pleiotropic PPARgamma coactivator (PGC) from Tox21 10K library (AID 1224841; call rule not given here; also: actives are mostly falling curves and most rising ones were filed inactive; nearly all actives have a fitted effect of over 50% in size)
# Outline: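 PGC/ERR reporter cells were seeded at 2,000 cells/well and held 6 hours at 37 C/5% CO2 before pin-tool addition of compounds in DMSO. After 18 hours at 37 C, One-Glo was added and luminescence read after 30 minutes at room temperature.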
# [5] = qHTS assay to identify small molecule agonists of the estrogen related receptor signaling pathway with the pleiotropic PPARgamma coactivator (PGC) from Tox21 10K library (AID 1224842); also: nearly all actives have a fitted effect of over 15% in size
# Outline: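 PGC/ERR reporter cells (NTP line) were seeded 2,000 per well, rested 6 h at 37 C/5% CO2, then pin-dosed with compounds in DMSO for 18 h at 37 C; luciferase read by One-Glo luminescence after 30 min at room temperature.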
# [6] = biological target: Thyrotropin receptor (Homo sapiens) (UniProt P16473); assay: qHTS assay to identify small molecule agonists of the thyroid stimulating hormone receptor (TSHR) signaling pathway (AID 1224843; calls by dose curve; also: nearly all actives have a fitted effect of over 45% in size)
# Outline: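 TSHR-expressing HEK293 cells (800 per well) were exposed to compounds for 30 min at room temperature. cAMP was then detected by HTRF competition with cAMP-d2 and anti-cAMP cryptate, read after 1 h at room temperature. Fifteen concentrations, triplicate.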
# [7] = qHTS assay to identify small molecule agonists of the hypoxia (HIF-1) signaling pathway - cell viability counter screen (AID 1224844; calls by dose curve; also: nearly all actives have a fitted effect of over 50% in size)
# Outline: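 HRE-bla ME-180 cells in medium with 0.5% dialyzed FBS were preincubated 5 hrs at 37C, exposed to compounds for 17 hrs, then viability was read as CellTiter-Glo luminescence after 30 min at room temperature, in the reporter wells.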
# [8] = qHTS assay to identify small molecule agonists of H2AX - cell viability counter screen (AID 1224847; calls by dose curve; also: top concentration of the series differs between compounds; nearly all actives have a fitted effect of over 30% in size)
# Outline: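 We seed wild-type CHO-K1 cells overnight, treat them for 3 hr at 37C with compounds in 15-concentration series, and quantify remaining viability by CellTiter-Glo luminescence.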
# [9] = qHTS assay to identify small molecule antagonists of the estrogen related receptor (ERR) signaling pathway from Tox21 library (AID 1224848); also: nearly all actives have a fitted effect of over 50% in size
# Outline: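 Cells: ERR line, 2,000/well; 6 h preincubation 37 C/5% CO2. Cpd in DMSO via pin tool; 18 h, 37 C. ONE-Glo, 30 min RT, luminescence.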
# [10] = qHTS assay to identify small molecule agonists of the estrogen related receptor (ERR) signaling pathway from Tox21 library (AID 1224849; calls by dose curve; also: nearly all actives have a fitted effect of over 15% in size); details: ERR reporter cell line, ONE-Glo luciferase, 18 h; at 92.4 µM (top of the series) unless noted
# Outline: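 ERR reporter cell line (NTP) seeded, rested 6 h at 37 C/5% CO2, then pinned with Tox21 compounds in DMSO. After 18 h at 37 C, ONE-Glo luciferase luminescence was read following 30 min at room temperature.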
# [11] = qHTS RealTime-Glo MT Cell Viability Assay in HepG2 cells - 24 hour (AID 1224867); also: nearly all actives have a fitted effect of over 50% in size
# Outline: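 Viability was tracked continuously by NanoLuc luminescence from prosubstrate reduced by living HepG2 cells, at successive time points over 40 h of compound exposure. Cells with reagent were preincubated 5 h at 37 °C before compound addition.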
# [12] = qHTS RealTime-Glo MT Cell Viability Assay in HEK293 cells - 32 hour (AID 1224868)
# Outline: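 Viability tracked continuously by luminescence as live cells reduce a prosubstrate for NanoLuc; HEK293 cells preincubated 5 h, compound-treated at 37 C, and read at 0, 8, 16, 24, 32 and 40 h.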
# [13] = A CellTox Green Cytotoxicity Assay to monitor cytotoxicity in HEK293 cells - 0 hour (AID 1224869); also: nearly all actives have a fitted effect of over 50% in size
# Outline: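 HEK293 cells premixed with CellTox Green dye were seeded at 600 cells/well and left 5 h at 37 C/5% CO2 before pin transfer of 23 nL compound in DMSO. Fluorescence from dye bound to dead-cell DNA was read during 40 h treatment.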
# [14] = qHTS RealTime-Glo MT Cell Viability Assay in HepG2 cells - 40 hour (AID 1224870); also: nearly all actives have a fitted effect of over 50% in size
# Outline: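 HepG2 cells mixed with RealTime-Glo MT reagents (NanoLuc plus cell-permeant prosubstrate) were seeded at 600 cells/well, incubated 5 h at 37 C/5% CO2, then pinned with compounds in DMSO; nonlytic luminescence tracked viability during 40 h treatment.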
# [15] = biological target: Nuclear receptor subfamily 1 group I member 3 (Homo sapiens) (UniProt Q14994); assay: qHTS assay to identify small molecule antagonists of the constitutive androstane receptor (CAR) signaling pathway (AID 1224838); also: nearly all actives have a fitted effect of over 40% in size
# Outline: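 HepG2 cells stably co-transfected with hCAR and a CYP2B6-2.2kb luciferase reporter were seeded 4 h before compound addition at 15 concentrations. Cells were stimulated with 50 nM CITCO (final) for 24 h at 37 C; luciferase luminescence was then read.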
# [16] = biological target: Nuclear receptor subfamily 1 group I member 3 (Homo sapiens) (UniProt Q14994); assay: qHTS assay to identify small molecule agonists of the constitutive androstane receptor (CAR) signaling pathway (AID 1224839); also: nearly all actives have a fitted effect of over 15% in size; also: potency is read from the fitted curve at half-maximal effect
# Outline: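 A 15-concentration quantitative screen uses HepG2 cells co-transfected stably with human CAR and CYP2B6-2.2kb reporter. Treatment lasts 24 h with 0.75 uM PK11195 final present; ONE-Glo luminescence is the signal.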
# [17] = qHTS assay to identify small molecule antagonists of the constitutive androstane receptor (CAR) signaling pathway - cell viability counter screen (AID 1224837); also: nearly all actives have a fitted effect of over 45% in size
# Outline: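 HepG2 cells stably expressing hCAR and a CYP2B6-2.2kb reporter were plated and pre-incubated 4 hr at 37 C/5% CO2, then given compounds at 15 concentrations plus 50 nM CITCO (final). After 23 hr, viability was read by CellTiter-Fluor fluorescence.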
# [18] = qHTS assay to identify small molecule agonists of H2AX (AID 1224845; active = well fitted activation curve with a large enough effect in the signal ratio in the repeat runs, not every such curve was filed as active; the % refers to the signal ratio)
# Outline: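 Wild-type CHO-K1 cells plated overnight, then exposed 3 hr at 37C to compounds at 15 concentrations (0.76% DMSO). Lysed, then HTRF anti-pH2AX(S139)-cryptate/anti-H2AX-d2 detection after 24 hr at room temperature; emissions 665 and 620 nm.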
# [19] = qHTS assay to identify small molecule agonists of the hypoxia (HIF-1) signaling pathway (AID 1224846; active = well fitted activation curve with a large enough effect in the signal ratio in the repeat runs, not every such curve was filed as active; the % refers to the signal ratio)
# Outline: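 HRE-bla ME-180 cells (beta-lactamase reporter under hypoxia response element) were plated at 2,000 cells/well in medium with 0.5% dialyzed FBS, rested 5 hrs, then given compounds in DMSO for 17 hrs at 37C, 5% CO2. Reporter induction was read with CCF4-AM FRET substrate.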
# Nuclear receptor subfamily 1 group I member 3 (Homo sapiens), sequence (Q14994 whole entry, looked up): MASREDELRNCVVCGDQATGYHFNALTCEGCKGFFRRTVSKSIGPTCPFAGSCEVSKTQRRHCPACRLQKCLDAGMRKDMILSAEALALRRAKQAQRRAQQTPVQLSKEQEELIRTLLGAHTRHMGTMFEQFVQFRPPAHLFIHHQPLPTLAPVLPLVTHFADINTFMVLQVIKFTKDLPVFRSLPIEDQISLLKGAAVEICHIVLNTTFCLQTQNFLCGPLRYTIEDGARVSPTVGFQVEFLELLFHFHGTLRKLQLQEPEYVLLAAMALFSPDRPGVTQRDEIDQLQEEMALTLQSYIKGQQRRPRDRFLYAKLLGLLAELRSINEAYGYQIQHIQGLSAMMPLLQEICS
# Luciferin 4-monooxygenase (Photinus pyralis), sequence (P08659 whole entry, looked up): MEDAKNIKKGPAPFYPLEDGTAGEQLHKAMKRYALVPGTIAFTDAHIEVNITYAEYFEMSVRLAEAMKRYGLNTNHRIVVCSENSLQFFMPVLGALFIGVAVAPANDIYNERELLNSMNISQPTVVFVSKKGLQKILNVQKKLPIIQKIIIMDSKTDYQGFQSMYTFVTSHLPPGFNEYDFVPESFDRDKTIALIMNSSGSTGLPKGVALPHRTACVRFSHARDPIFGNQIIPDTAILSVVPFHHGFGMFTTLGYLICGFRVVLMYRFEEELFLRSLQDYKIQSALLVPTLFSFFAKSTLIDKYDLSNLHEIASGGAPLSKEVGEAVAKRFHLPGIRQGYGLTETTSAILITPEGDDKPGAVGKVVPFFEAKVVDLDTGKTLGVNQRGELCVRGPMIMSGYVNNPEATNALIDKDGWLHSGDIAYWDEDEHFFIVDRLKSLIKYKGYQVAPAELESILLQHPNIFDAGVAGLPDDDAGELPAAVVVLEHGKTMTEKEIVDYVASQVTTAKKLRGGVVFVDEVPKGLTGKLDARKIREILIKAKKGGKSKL
# Thyrotropin receptor (Homo sapiens), sequence (P16473 whole entry, looked up): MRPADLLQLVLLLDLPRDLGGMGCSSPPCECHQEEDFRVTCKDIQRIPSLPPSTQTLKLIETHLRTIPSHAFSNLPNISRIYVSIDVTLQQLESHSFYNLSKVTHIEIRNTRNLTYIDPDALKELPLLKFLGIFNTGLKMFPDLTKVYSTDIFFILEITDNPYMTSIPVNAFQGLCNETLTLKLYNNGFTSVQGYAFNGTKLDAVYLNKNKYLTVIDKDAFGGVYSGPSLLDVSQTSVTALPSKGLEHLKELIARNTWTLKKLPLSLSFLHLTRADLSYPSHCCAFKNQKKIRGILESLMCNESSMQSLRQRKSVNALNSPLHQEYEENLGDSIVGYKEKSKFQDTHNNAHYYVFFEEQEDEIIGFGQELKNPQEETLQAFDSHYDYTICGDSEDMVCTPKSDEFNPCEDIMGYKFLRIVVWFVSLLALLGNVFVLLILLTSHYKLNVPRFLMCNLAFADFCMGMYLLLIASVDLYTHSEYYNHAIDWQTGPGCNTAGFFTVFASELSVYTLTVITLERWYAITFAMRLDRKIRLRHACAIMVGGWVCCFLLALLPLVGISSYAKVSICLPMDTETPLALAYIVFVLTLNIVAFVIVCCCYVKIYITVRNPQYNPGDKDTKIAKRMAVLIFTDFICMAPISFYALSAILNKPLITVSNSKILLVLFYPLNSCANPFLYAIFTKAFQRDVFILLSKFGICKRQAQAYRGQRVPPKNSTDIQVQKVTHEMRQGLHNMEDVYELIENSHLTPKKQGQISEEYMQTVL
SMILES,Potency [1],Potency [2],Potency [3],Potency [4],Potency [5],Potency [6],Potency [7],Potency [8],Potency [9],"activity change, positive = activation [10]",Potency [11],Potency [12],Potency [13],Potency [14],Potency [15],Potency [16],Potency [17],Potency [18],Potency [19]
ClC1(Cl)C2(Cl)C3(Cl)C4(Cl)C(Cl)(Cl)C5(Cl)C3(Cl)C1(Cl)C5(Cl)C24Cl (centres undefined),inactive,inactive,inactive,inactive,inactive,inactive,inactive,inactive,inactive,2.52%,inactive,inactive,inactive,inactive,–,–,–,–,–
CCOP(=O)(OCC)Oc1nc(Cl)c(Cl)cc1Cl,inactive,inactive,inactive,–,–,inactive,inactive,–,–,–,–,inactive,–,inactive,inactive,inactive,–,–,–
CCC(C)c1cccc(C(C)CC)c1O (centres undefined),inactive,inactive,–,–,–,–,inactive,–,–,–,inactive,inactive,inactive,inactive,–,–,inactive,–,–
CSC1=N[C@@](C)(c2ccccc2)C(=O)N1Nc1ccccc1,inactive,–,–,–,–,–,inactive,–,–,–,inactive,–,–,inactive,inactive,19.3 µM (active),inactive,inactive,inactive
O=[N+]([O-])[O-].[Tl+],–,inactive,inactive,–,–,inactive,inactive,inactive,–,–,–,–,inactive,inactive,–,–,–,inactive,inactive
